Laboratory results from PubChem BioAssay (Tox21).
Inconclusive results are not listed. A call without a number means that no potency is given here. Values without a mark were called inactive. The source made the active and inactive calls. Calls come from the whole dose curve; as a rule, active = well fitted cell-killing curve with a large enough effect in the repeat runs; inconclusive = weak or mixed curves, or effect the other way; inactive = flat fitted curve, though single readings scatter.

Key:
[1] = cAMP Responsive Elements (CRE) small molecule antagonists, cell-based qHTS assay: qHTS cell viability counter screen (AID 2060913); details: CRE-bla HEK293T viability, CellTiter-Glo luminescence, 5 h; series mostly up to 92.4 µM; note: nearly all actives have a fitted effect of over 40% in size
Outline: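 CRE-bla HEK293T cells were seeded in assay medium with 10% dialyzed FBS, incubated 18 hrs at 37 C, then exposed to compounds plus 0.25 uM final NKH477 for 3 hrs. Viability was read by CellTiter-Glo luminescence after 30 min, in the same wells.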

[2] = cAMP Responsive Elements (CRE) small molecule agonists, cell-based qHTS assay: qHTS cell viability counter screen (AID 2060914); details: CRE-bla HEK293T viability, CellTiter-Glo luminescence, 5 h; series mostly up to 92.4 µM; note: nearly all actives have a fitted effect of over 50% in size
Outline: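 Luminescence read-out (CellTiter-Glo, 30 min RT) of ATP-based viability in CRE-bla HEK 293T cells, run in the same wells as the β-lactamase reporter assay after 3 h compound treatment at 37 °C.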
Potency is the fitted concentration of half-maximal effect.

## CC(=C(CCOC(=O)C(C)C)SSC(CCOC(=O)C(C)C)=C(C)N(C=O)Cc1cnc(C)nc1N)N(C=O)Cc1cnc(C)nc1N
[1]
  Potency: inactive
[2]
  Potency: inactive

## O=C1NC2NC(=O)NC2N1 (stereo unspecified)
[1]
  Potency: inactive
[2]
  Potency: inactive

## CC(=O)OC[C@H]1O[C@@](COC(C)=O)(O[C@H]2O[C@H](COC(C)=O)[C@@H](OC(C)=O)[C@H](OC(C)=O)[C@H]2OC(C)=O)[C@@H](OC(C)=O)[C@@H]1OC(C)=O
[1]
  Potency: inactive
[2]
  Potency: inactive

## CC(O)(P(=O)(O)O)P(=O)(O)O
[1]
  Potency: inactive
[2]
  Potency: inactive

## C=CCNC(N)=S
[1]
  Potency: inactive
[2]
  Potency: inactive

## O=C1OC(=O)C2CCCCC12 (stereo unspecified)
[1]
  Potency: inactive
[2]
  Potency: inactive

## Cc1ccc(S(=O)(=O)O)cc1C
[1]
  Potency: inactive
[2]
  Potency: inactive

## CCCCCCCCCCCCCOP(=O)(O)O
[1]
  Potency: inactive
[2]
  Potency: inactive

## CC(=O)c1ccccc1
[1]
  Potency: inactive
[2]
  Potency: inactive

## c1ccc(OCCOc2ccccc2)cc1
[1]
  Potency: inactive
[2]
  Potency: inactive

## C=C[Si](OC)(OC)OC
[1]
  Potency: inactive
[2]
  Potency: inactive

## CN1C[C@@H]2C[C@H]1CN2c1cc2c(cc1F)c(=O)c(C(=O)O)cn2C1CC1
[1]
  viability change, negative = cytotoxic: -0.602% [at 18.9 µM]
[2]
  activity change, negative = cytotoxicity: 19.9% [at 18.9 µM]

## CCCCC(CC)COC(=O)c1ccc(C(=O)OCC(CC)CCCC)cc1 (stereo unspecified)
[1]
  Potency: inactive
[2]
  Potency: inactive

## CC(=O)OC/C=C/c1ccccc1
[1]
  Potency: inactive
[2]
  Potency: inactive

## Cc1ccncc1
[1]
  Potency: inactive
[2]
  Potency: inactive

## CCCCOCCO
[1]
  Potency: inactive
[2]
  Potency: inactive

## Cc1ccc2ncccc2c1
[1]
  Potency: inactive
[2]
  Potency: 54.5 µM (active)

## CCCCCCCCCC[N+](C)(CCCCCCCCCC)CCC[Si](OC)(OC)OC
[1]
  Potency: 27.3 µM (active)
[2]
  Potency: 24.3 µM (active)
